In the supplement of paper PMC8728848:
Shown is part of a subset that was picked to be rich in the strongest signals.

What was measured:
Experiment in all cases: glycan array binding signal (z-score within array); higher = stronger binding
Settings in all cases: glycan notation: IUPAC condensed, linker removed
[1] = biological target: GlcNAc(a1-4)Gal(b1-4)GlcNAc(b1-3)Gal(b1-4)[Fuc(a1-3)]GlcNAc(b1-3)Gal(b1-4)[Fuc(a1-3)]GlcNAc
Outline: (§1)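 Columns mapping to the same glycan were averaged after glycan names were converted to IUPAC-condensed notation. The data come from 3228 arrays in the Consortium for Functional Glycomics database, limited to those with an available protein sequence. Binding is reported as a within-array Z-score averaged across arrays of one protein sequence and across linkers.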

[2] = biological target: GlcNAc(b1-2)[GlcNAc(b1-6)]Man(a1-6)[GlcNAc(b1-2)Man(a1-3)]Man(b1-4)GlcNAc(b1-4)GlcNAc
Outline: as §1

[3] = biological target: GlcNAc(b1-3)Gal(b1-3)GalNAc
Outline: as §1

[4] = biological target: GlcNAc(b1-3)Gal(b1-4)GlcNAc(b1-3)Gal(b1-4)GlcNAc(b1-3)Gal(b1-4)GlcNAc(b1-2)Man(a1-3)[GlcNAc(b1-3)Gal(b1-4)GlcNAc(b1-3)Gal(b1-4)GlcNAc(b1-3)Gal(b1-4)GlcNAc(b1-2)Man(a1-6)]Man(b1-4)GlcNAc(b1-4)GlcNAc
Outline: as §1

[5] = biological target: GlcNAc(b1-3)Gal(b1-4)GlcNAc(b1-3)Gal(b1-4)GlcNAc(b1-3)Gal(b1-4)GlcNAc(b1-2)[GlcNAc(b1-3)Gal(b1-4)GlcNAc(b1-3)Gal(b1-4)GlcNAc(b1-3)Gal(b1-4)GlcNAc(b1-6)]Man(a1-6)[GlcNAc(b1-3)Gal(b1-4)GlcNAc(b1-3)Gal(b1-4)GlcNAc(b1-3)Gal(b1-4)GlcNAc(b1-2)Man(a1-3)]Man(b1-4)GlcNAc(b1-4)[Fuc(a1-6)]GlcNAc
Outline: as §1

GlcNAc(b1-3)Man = biological target: GlcNAc(b1-3)Man
Outline: as §1

GlcNAc(b1-4)GlcNAc = biological target: GlcNAc(b1-4)GlcNAc
Outline: as §1

[6] = biological target: Kdn(a2-3)Gal(b1-4)[Fuc(a1-3)]GlcNAc
Outline: as §1

[7] = biological target: Man(a1-3)[Man(a1-6)]Man(a1-6)[Man(a1-3)]Man(b1-4)GlcNAc(b1-4)GlcNAc
Outline: as §1

[8] = biological target: Neu5Ac(a2-3)Gal(b1-4)GlcNAc(b1-3)Gal(b1-4)GlcNAc
Outline: as §1

[9] = biological target: Neu5Ac(a2-3)Gal(b1-4)GlcNAc(b1-3)Gal(b1-4)GlcNAc(b1-6)[Gal(b1-3)]GalNAc
Outline: as §1

[10] = biological target: Neu5Ac(a2-6)Gal(b1-4)GlcNAc(b1-2)[Neu5Ac(a2-6)Gal(b1-4)GlcNAc(b1-4)]Man(a1-3)[GlcNAc(b1-4)][Neu5Ac(a2-6)Gal(b1-4)GlcNAc(b1-2)[Neu5Ac(a2-6)Gal(b1-4)GlcNAc(b1-6)]Man(a1-6)]Man(b1-4)GlcNAc(b1-4)GlcNAc
Outline: as §1

[11] = biological target: Neu5Ac(a2-6)Gal(b1-4)GlcNAc(b1-3)Gal(b1-4)GlcNAc(b1-3)[Neu5Ac(a2-6)Gal(b1-4)GlcNAc(b1-3)Gal(b1-4)GlcNAc(b1-6)]GalNAc
Outline: as §1

[12] = biological target: Neu5Ac(a2-6)Gal(b1-4)GlcNAc(b1-6)GalNAc
Outline: as §1

[13] = biological target: Neu5Ac(a2-6)Gal(b1-4)GlcNAc6S
Outline: as §1

[14] = biological target: Neu5Ac(a2-8)Neu5Ac(a2-8)Neu5Ac(a2-3)[GalNAc(b1-4)]Gal(b1-4)Glc
Outline: as §1

[15] = biological target: Neu5Ac(a2-8)Neu5Ac(a2-8)Neu5Ac(a2-8)Neu5Ac(a2-3)[GalNAc(b1-4)]Gal(b1-4)Glc
Outline: as §1

[16] = biological target: Neu5Ac(a2-8)Neu5Gc(a2-3)Gal(b1-4)GlcNAc
Outline: as §1

B1: PX14351B-bth-512-36-512 (Bacteroides thetaiotaomicron) (protein)
chain: ASETQQWKTLEDTRSALMGVYGLTRAALADNNTHWICGDLRKGDFTVYKRSDLQAVSDNELNKPYDLLKKVSNWRRFYAVINAASVFMEKAPRTVELDRSYSEQNLKYDIAQVRALRAFAYFYMVRIWGDVPLVTYSYDNGTFPSMPRTDAQTVLSYAKAELLTAIEDLPYQYGTQTNLYYGSYGAQWQGKLFNKLSAYSVLAHICAWQGNYAEAETYSAFIIDHASEINAKYTSIADLTSETGLFYSNASVKGSRILGFNFAHNDNEATQSGHLEQLTLAYPLVQKSYPEIYISKDSLFSIFTNFDDLRFGIIDTIKYSSYYVQNLNEETPVFSKIKIIQDGSAKDNDFGVFGSSIVFTRLEDITLLRAEALCALNRSTEAVSYLNMIRTNRGLREVSFKKDFGNNRESLIAEIFEERRRELMGEGWRWYDLVRRQKLMKDNEAFLRLISSGGIYWPVSEDIITANSQIEQNEFWK
glycan array binding signal (z-score) [1]: -0.049 | glycan array binding signal (z-score) [2]: -0.115 | glycan array binding signal (z-score) [3]: -0.128 | glycan array binding signal (z-score) [4]: -0.068 | glycan array binding signal (z-score) [5]: 0.033 | glycan array binding signal (z-score) (GlcNAc(b1-3)Man): -0.006 | glycan array binding signal (z-score) (GlcNAc(b1-4)GlcNAc): -0.165 | glycan array binding signal (z-score) [6]: -0.287 | glycan array binding signal (z-score) [7]: -0.271 | glycan array binding signal (z-score) [8]: -0.265 | glycan array binding signal (z-score) [9]: 0.652 | glycan array binding signal (z-score) [10]: 0.217 | glycan array binding signal (z-score) [11]: -0.33 | glycan array binding signal (z-score) [12]: 0.191 | glycan array binding signal (z-score) [13]: -0.355 | glycan array binding signal (z-score) [14]: -0.362 | glycan array binding signal (z-score) [15]: 1.91 | glycan array binding signal (z-score) [16]: 4.31
